From PubChem
TbPYK inhibitor – inhibitors of Trypanosoma brucei pyruvate kinase; actives 0.12% (n = 410,000); Q57TT1; Potency, µM (titrated, usually from 76.8 µM), for the others: at the top dose activity, negative = inhibition, actives largely listed as inhibitors; TbPYK enzyme, Kinase-Glo Plus ATP luminescence, 45 min; also: potency is read from the fitted curve at half-maximal effect; nearly all actives have a fitted effect of over 50% in size
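Glycolytic pyruvate kinase of T. brucei was incubated with substrate, test compound and 130 uM ADP for 45 minutes at room temperature. Luminescent Kinase-Glo Plus signal was measured after 10 minutes.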
FMDV inh – antivirals against foot and mouth disease virus; actives 1.2% (n = 410,000); FMDV antiviral cell-based qHTS; Potency, µM (series often up to 57.9 µM), inactives show at the highest dose activity change, negative = inhibition, most hits filed as inhibitors; calls by dose curve; tested in HEK293T cells; also: read-out not given here; potency is read from the fitted curve at half-maximal effect; nearly all actives have a fitted effect of over 45% in size
FBPA Giardia inh – Giardia lamblia aldolase inhibition; actives 0.71% (n = 290,000); AID 2451; purified Giardia FBPA; Potency, µM (titrated, usually from 59.6 µM), for the others: at the highest dose activity, negative = inhibition, usual class: inhibitors; also: potency is read from the fitted curve at half-maximal effect; nearly all actives have a fitted effect of over 55% in size
Target sequence (A8B2U2 whole entry, looked up): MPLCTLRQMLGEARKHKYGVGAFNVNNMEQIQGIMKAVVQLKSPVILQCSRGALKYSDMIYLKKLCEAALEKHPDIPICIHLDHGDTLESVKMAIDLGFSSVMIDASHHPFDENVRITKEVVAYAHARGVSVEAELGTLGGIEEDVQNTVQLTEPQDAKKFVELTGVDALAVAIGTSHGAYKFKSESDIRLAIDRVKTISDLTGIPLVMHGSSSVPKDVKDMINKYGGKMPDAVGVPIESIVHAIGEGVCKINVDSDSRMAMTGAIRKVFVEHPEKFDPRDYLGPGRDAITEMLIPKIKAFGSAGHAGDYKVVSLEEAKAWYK
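40 nM FBPA preincubated 10 min at RT with compound (up to 57.5 uM final), then substrate plus GAPDH/TPI/NAD/arsenate coupling and diaphorase/resazurin added. Fluorescence read after 20 min at RT, 525/598 nm.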
RE007 growth inh – less growth of the S. pombe RE007 Vpr strain. AID 651644. Potency, µM (doses to about 92.2 µM), for the others: at the highest dose activity change, negative = less growth, actives largely listed as inhibitors. actives 0.21% (n = 360,000). S. pombe RE007 Vpr strain, BacTiter-Glo ATP luminescence, 24 h; active = well fitted falling curve with a large enough effect; inconclusive = small, poorly fitted or top-dose-only effect; inactive = no such curve, though single readings can be large or run the other way; also: potency is read from the fitted curve at half-maximal effect; nearly all actives have a fitted effect of over 50% in size
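Fission yeast RE007 carrying one integrated HIV-1 vpr copy, seeded at OD 0.01 in PMG+AL medium with 23 nL pinned compound. Grown 24 h at 30 degrees; viability read by BacTiter-Glo luminescence after 5 min.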
HCMV inh – blocks human cytomegalovirus replication | HFF cells, HCMV-luciferase reporter, 72 h; hits give low values | activity change, negative = inhibition, % at 57.5 µM | actives 4.5% (n = 410,000) | AID 1259415; in the data active = activity change below about -60%; inconclusive = no clear call, values can overlap the other calls; inactive = above about -39%
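Two-dose cell screen: HFF monolayers treated with compounds and infected with luciferase-expressing HCMV at 1 PFU/cell, 72 h at 37C, then lysed for luciferase measurement.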
Sm TGR inh – inhibitors of Schistosoma mansoni thioredoxin glutathione reductase | Potency, µM (series often up to 114 µM), without a hit: at the highest dose activity change, negative = inhibition, usual class: inhibitors | Q962Y6 | actives 3% (n = 360,000) | purified TGR, DTNB reduction, TNB absorbance 405 nm | AID 485364; also: potency is read from the fitted curve at half-maximal effect; nearly all actives have a fitted effect of over 60% in size
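TGR 20 nM + NADPH 100 uM (dispensed conc.), cpd preinc 15 min RT; start with NADPH (500 uM addition) then DTNB (15 mM addition). Kinetic TNB absorbance, 405 nm filter. Four-parameter Hill fit across titration.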
An asterisk follows results filed as active; ! = repeats disagree; [ ] = remark or other dose. Compounds with a hit are over-represented: about 7.7% of the library has one in this group of screens. Unless noted, calls follow the shape of the dose curve; as a rule, active = well fitted curve in the direction sought with a large enough effect; inconclusive = small, poorly fitted or top-dose-only effect, or another doubt; inactive = no such curve, though single readings can be large; an effect the other way counts as inactive or inconclusive. % is scaled to controls: 0 for no effect and ±100 for the full control effect.

COCCn1c(NC(=S)NC(=O)C23CC4CC(CC(C4)C2)C3)cc(=O)[nH]c1=O was read as TbPYK inhibitor -1%, FMDV inh -10%, FBPA Giardia inh -12%, RE007 growth inh -6%, HCMV inh 32 and Sm TGR inh -3%.
O=[N+]([O-])c1ccc(C(O)CN2CCOCC2)cc1 (stereo not given) was read as TbPYK inhibitor -10%, FMDV inh -3%, FBPA Giardia inh 3%, RE007 growth inh -7%, HCMV inh 30 and Sm TGR inh -8%.
`CC[C@]1(c2ccccc2OC)ON(c2ccccc2C(F)(F)F)C1=O` gave TbPYK inhibitor 1%, FMDV inh 22µM*, RE007 growth inh -6%, HCMV inh -29 and Sm TGR inh -3%.
Screening OCCCNc1ncnc2scc(-c3ccc(Cl)cc3)c12 returned TbPYK inhibitor 2%, FMDV inh inconclusive, FBPA Giardia inh -4%, RE007 growth inh 5%, HCMV inh -80* and Sm TGR inh 5%.
CC1(C)CC(=O)C(C=Nc2ccccc2Sc2ccccc2)=C(O)C1 was read as TbPYK inhibitor -6%, FMDV inh inconclusive, FBPA Giardia inh -6%, RE007 growth inh 20µM* and Sm TGR inh -1%.
`Cc1nc(N2CCOCC2)[nH]c(=O)c1[N+](=O)[O-]` gave TbPYK inhibitor 7%, FMDV inh -17%, FBPA Giardia inh 1%, RE007 growth inh 17%, HCMV inh 66 and Sm TGR inh -15%.
`Cc1cc(C(=O)N(Cc2cc3cc4c(cc3nc2N2CCOCC2)CCC4)CC2CCCO2)c(=O)[nH]c1C` (stereo not given) gave FMDV inh 22%.
`CS(=O)(=O)N1N=C(c2ccco2)CC1c1ccccc1Cl` (stereo not given) gave TbPYK inhibitor -3%, FMDV inh 7%, FBPA Giardia inh 0%, RE007 growth inh 7%, HCMV inh 0 and Sm TGR inh 40µM*.
For C=CCOC(=O)C1=C(C)N=c2s/c(=C3\C(=O)N(CC(=O)O)c4ccccc43)c(=O)n2C1c1ccc(OC)cc1 (stereo not given) the results were TbPYK inhibitor inconclusive, FMDV inh inconclusive, FBPA Giardia inh -8%, RE007 growth inh -1%, HCMV inh inconclusive and Sm TGR inh 18µM*.
For CCc1ccc(S(=O)(=O)N(C(=O)c2ccncc2)c2ccc3oc(C)c(C(=O)OC)c3c2)cc1 the results were TbPYK inhibitor 1%, FMDV inh -5%, HCMV inh -64* and Sm TGR inh 1%.
`COC(=O)c1scc(-c2ccc(C)cc2)c1S(=O)(=O)N1CCN(c2ccccc2)CC1` gave TbPYK inhibitor -4%, FMDV inh 6%, HCMV inh -4 and Sm TGR inh 1%.
NC(=NC1C2CC3CC(C2)CC1C3)Nc1ccc(I)cc1 (stereo not given) was read as FMDV inh -17% and FBPA Giardia inh 1%.
`Cc1ccc(C(=O)O)cc1N1C(=O)c2cccc3c([N+](=O)[O-])ccc(c23)C1=O` gave TbPYK inhibitor -17%, FMDV inh inconclusive, FBPA Giardia inh -13%, RE007 growth inh 2%, HCMV inh -100* and Sm TGR inh 14µM*.
Screening Cc1ccc(NS(=O)(=O)c2ccc(-n3cccn3)cc2)cc1C returned TbPYK inhibitor 3%, FMDV inh 14%, RE007 growth inh -17%, HCMV inh -93* and Sm TGR inh -6%.
`O=C(CC1N=C2c3ccccc3N=C(SCC(=O)Nc3cccc(Cl)c3)N2C1=O)NCc1cccs1` (stereo not given) gave TbPYK inhibitor 1%, FMDV inh -16%, HCMV inh -4 and Sm TGR inh 8%.
For CCOC(=O)Cc1c(C)nc2c(-c3cccc(Br)c3)cnn2c1C the results were TbPYK inhibitor -3%, FMDV inh -16%, FBPA Giardia inh 1%, RE007 growth inh 21%, HCMV inh -75* and Sm TGR inh -21%.
`CN1C(=O)/C(=C/c2ccc(Cl)s2)C(=O)NC1=S` gave TbPYK inhibitor -17%, FMDV inh inconclusive, FBPA Giardia inh 2%, RE007 growth inh -14%, HCMV inh -25 and Sm TGR inh 7.9µM*.
`COC(=O)c1cc2occc2n1CC(=O)Nc1ccc(C(C)C)cc1` gave TbPYK inhibitor -5%, FMDV inh 4%, HCMV inh 2 and Sm TGR inh -3%.
`Cn1cc(Cl)cc1-c1ncc(Cc2c[nH]c(N)[n+]2C)o1` gave HCMV inh -12.
Cc1nc2ncnn2c(N2CCCC(C(=O)Nc3ccc4c(c3)CCC4)C2)c1C (stereo not given) was read as TbPYK inhibitor -5%, FMDV inh 25µM*, FBPA Giardia inh 0%, RE007 growth inh 0%, HCMV inh -101* and Sm TGR inh -7%.
For O=[N+]([O-])c1ccc(CN2CCN(c3ncccn3)CC2)cc1 the results were TbPYK inhibitor 6%, FMDV inh -13%, FBPA Giardia inh inconclusive, RE007 growth inh -12%, HCMV inh inconclusive and Sm TGR inh -2%.
Screening COc1ccc(C(=O)c2coc(-c3ccccc3C(=O)O)c2C(=O)O)cc1 returned TbPYK inhibitor -6%, FMDV inh 0%, FBPA Giardia inh 15%, RE007 growth inh -10%, HCMV inh 50 and Sm TGR inh -2%.
Screening Cc1nn(-c2ccc(NC(=O)c3ccncc3)cc2)c(C)c1Cl returned TbPYK inhibitor 1%, FMDV inh 18µM*, FBPA Giardia inh 16%, RE007 growth inh -3%, HCMV inh -91* and Sm TGR inh 0%.
For O=C(Cn1cnc2c(nc3n2CCCCC3)c1=O)Nc1ccc(F)c(Cl)c1 the results were TbPYK inhibitor -2%, FMDV inh -23%, HCMV inh 10 and Sm TGR inh -16%.
CCOC(=O)Cn1c(=O)n(CC2CCCO2)c2nc(-c3cc(OC)ccc3OC)nc(C(N)=O)c21 (stereo not given) was read as TbPYK inhibitor -7%, FMDV inh -11%, HCMV inh 2 and Sm TGR inh -10%.
For O=C(CN1CCC2(CC1)OCCO2)c1ccc2cc[nH]c2c1 the results were TbPYK inhibitor -12%, FMDV inh 44%, FBPA Giardia inh 2%, RE007 growth inh 4%, HCMV inh -66* and Sm TGR inh 45µM*.
